Compound activity (PubChem)
CYP2C19 act: cytochrome P450 2C19 (human) activation | P33261 | recombinant CYP2C19, luciferin-H EGE luminescence; active compounds read high; 0 = fully inhibited enzyme, 1 = untreated enzyme | activation factor at 5 µM | 96,000 tested, under 10 active | AID 1025;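 active = activation factor of at least 2 at 5 µM in the primary screen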;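 note: 0 = wells with 2.5 mM tranylcypromine and 1 = vehicle-only wells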
Cav3 T inh: inhibitors of human Cav3.2 T-type calcium channel. O95180. Cav3.2-expressing cells, Fluo-4 calcium fluorescence FDSS; active compounds read low. B-score at 10 µM. hit rate 4% among 100,000. AID 449739;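 active = single-dose well whose peak fluorescence ratio is a statistical outlier from its plate by either plate-standardised score or position-corrected B-score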
CYP2C9 act: increases human cytochrome P450 2C9 activity. P11712. recombinant CYP2C9, luciferin-H conversion, luminescence; active compounds read high; factor 1 = untreated enzyme, 0 = blocked. activation factor at 5 µM. hit rate 1.4% among 96,000;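 active = activation factor of 2 or more for CYP2C9 at a 5 µM dose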;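 note: 0 = sulfaphenazole-blocked wells and 1 = vehicle-only wells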
Target sequence (P11712 whole entry, looked up): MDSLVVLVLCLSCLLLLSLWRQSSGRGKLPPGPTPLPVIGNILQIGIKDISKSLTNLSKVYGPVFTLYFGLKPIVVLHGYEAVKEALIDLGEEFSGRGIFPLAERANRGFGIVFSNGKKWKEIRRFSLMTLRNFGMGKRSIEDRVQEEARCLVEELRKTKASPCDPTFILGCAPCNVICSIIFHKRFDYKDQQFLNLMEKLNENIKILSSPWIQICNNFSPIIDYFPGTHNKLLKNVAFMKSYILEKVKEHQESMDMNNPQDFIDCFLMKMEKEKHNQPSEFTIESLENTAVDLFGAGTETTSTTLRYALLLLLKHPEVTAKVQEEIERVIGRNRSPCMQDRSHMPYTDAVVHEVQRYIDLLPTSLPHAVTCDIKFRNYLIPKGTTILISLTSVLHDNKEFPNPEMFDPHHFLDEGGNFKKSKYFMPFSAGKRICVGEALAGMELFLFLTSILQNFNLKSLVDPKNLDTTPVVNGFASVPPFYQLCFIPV
CYP2C19 inhib: human CYP2C19 inhibition. P33261. CYP2C19 Supersomes, luciferin-H EGE luminescence, 30 min. inhibition, % at 5 µM. hit rate 21% among 96,000. AID 778;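 active = CYP2C19 inhibition above a set limit at 5 µM in the primary screen, cut at about 50% in these data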;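 note: plate controls were negative control wells for no effect and 2.5 mM tranylcypromine positive control for full effect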
CYP2C9 inh: human CYP2C9 inhibition; P11712; AID 777; hit rate 20% among 96,000; CYP2C9 Supersomes, luciferin-H conversion, luminescence; inhibition, % at 5 µM;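 active = blocking of liver enzyme CYP2C9 beyond about 50% at 5 µM, limit read from the data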
* = called active by the depositor; x = not tested or not shown. A selection: hits, their analogues and other compounds. The true share with any hit is near 27%.

SMILES	CYP2C19 act	Cav3 T inh	CYP2C9 act	CYP2C19 inhib	CYP2C9 inh
COc1ccc(-c2cnc(SCC(=O)Nc3cc(C)on3)n2Cc2ccco2)cc1	0.4	-4.5*	0.1	61*	88*
CCn1nnc(NC(=O)c2cc3ccccc3o2)n1	1	0.38	0.9	-2	10
CCN1C(=O)c2cccc3cccc1c23	0.6	0.85	4.1*	40	-306
COc1ccc(-c2ccc(-c3noc(C(C)C)n3)c(OC)n2)cc1	0.3	-1.8	0.3	66*	72*
CCc1ccc(N(C)S(=O)(=O)c2ccc3[nH]cc(C(=O)NCCN4CCOCC4)c(=O)c3c2)cc1	0.8	0.72	0.4	24	60*
CCCOc1ccc(N2C(=O)CC(N(CCc3ccc(OC)cc3)C(=O)c3cccc(F)c3)C2=O)cc1 (stereo unspecified)	0.4	-4.6*	0.4	62*	58*
COc1ccc(NC(=O)c2ocnc2C)cc1OC	1.1	0.0045	1.1	-10	-9
NC(=O)c1c(NC(=O)CSc2nnc(-c3ccco3)n2-c2ccccc2)sc2c1CCC2	0.3	0.6	0.1	69*	94*
CC1CN(Cc2ccccc2Cl)CC(C)O1 (stereo unspecified)	0.8	-1.6	1	19	-4
CCOC(=O)C1CCCN(C(=O)c2cc3ncc(Br)cn3n2)C1 (stereo unspecified)	1	0.56	1	2	-3
COc1cccc(NC(=O)CN(c2cccc(C(F)(F)F)c2)S(C)(=O)=O)c1	0.1	x	0.3	88*	70*
O=C(Cn1c(=O)n(Cc2ccco2)c(=O)c2c3c(sc21)CCCCC3)c1ccccc1	0.6	-1.9	0.5	37	53*
COc1ccc(C2/C=C\CN(C(=O)c3ccc(C)cc3)[C@H](Cc3ccccc3)C(=O)N2Cc2ccc(F)cc2)cc1 (stereo partly specified)	x	-2.7	x	x	x
CCOC(=O)C(NC(=O)CC)(Nc1nc2c(s1)CCCC2)C(F)(F)F (stereo unspecified)	x	0.36	x	x	x
COc1ccc(S(=O)(=O)N2CCC(C(N)=O)CC2)cc1	x	-0.034	x	x	x
O=C(CN(Cc1ccccc1Cl)C(=O)c1ccc(CN2CCOCC2)o1)NCC1CCCO1 (stereo unspecified)	1	-0.0092	1	0	1
C=CCSc1ncccc1C(=O)O	0.9	0.47	0.9	7	10
COc1ccc(CNc2nc3nc4c(c(=O)n3[nH]2)CCC4)cc1	1	0.88	0.8	-1	17
CNC(=O)c1sccc1SCc1c(Cl)cccc1Cl	0.6	-1.6	0.9	38	12
COc1ccc(NC(=O)c2ccccn2)cc1	0.7	x	0.8	26	20
CS(=O)(=O)N(CC(=O)NCc1ccco1)c1ccccc1Cl	0.8	0.044	0.8	21	22
CN(C)c1c([N+](=O)[O-])ncn1C	0.9	-0.023	0.9	14	9
CNS(=O)(=O)c1cccc(C(=O)OCC(=O)C23CC4CC(CC(C4)C2)C3)c1	1.2	0.028	1.7	-18	-66
Cc1ccccc1N(CC(=O)NCCSCc1ccco1)S(C)(=O)=O	0.3	1.4	0.3	74*	68*
COC(=O)c1ccc(C)c(NS(=O)(=O)c2ccc3c(c2)OCCO3)c1	0.1	-1.6	0.4	91*	62*
SMILES	CYP2C19 act	Cav3 T inh	CYP2C9 act	CYP2C19 inhib	CYP2C9 inh
Cc1ccc(Nc2nc(N)nc(CN3CCN(Cc4ccc5c(c4)OCO5)CC3)n2)cc1Cl	0.4	-5.2*	0.3	60*	74*
O=C(NCC(c1cccnc1)N1CCN(c2ccccc2F)CC1)C1CCCCC1 (stereo unspecified)	0.2	1.9	0.5	79*	49
CN(C)c1ccc(CN(C(=O)C2COc3ccccc3O2)C2CCS(=O)(=O)C2)cc1 (stereo unspecified)	0.1	0.35	0.3	94*	65*
C=CC1C(N2CCOCC2)C(C)(C)S1(=O)=O (stereo unspecified)	1	0.13	1.2	-2	-20
Cc1cccc(N=c2oc3cc(O)ccc3cc2C(N)=O)c1	0.8	0.51	0.3	18	69*
COC(=O)c1sccc1NC(=O)C1CC=CCC1C(=O)O (stereo unspecified)	1	-0.035	0.9	-1	14
CCOc1cc(C2CC(=O)c3c(ccc4ccccc34)N2)ccc1O (stereo unspecified)	0.8	-1.7	0.3	24	65*
O=C(Nc1ccc2c(c1)OCO2)c1cccc(F)c1	0.6	-0.028	1	42	2
CC(=O)c1c(C)n(-c2ccccc2)c2ccc(O)cc12	0.2	-0.079	0.5	82*	49
CNC(=O)/C(=C\c1ccc([N+](=O)[O-])cc1)NC(C)=O	1.1	x	1	-11	1
Cc1cc(C(=O)N[C@@H](c2ccccc2)[C@]2(C)C[C@H]2[C@@H](C)C(=O)Nc2ccc3ccccc3c2)no1	x	-4.6*	x	x	x
CCOC(=O)C(NC(C)=O)(Nc1ccc(S(=O)(=O)Nc2cc(C)nc(C)n2)cc1)C(F)(F)F (stereo unspecified)	1	0.32	0.9	4	12
C/C(Cc1ccccc1)=N\NC(=O)CCCCCC(=O)N/N=C(\C)Cc1ccccc1	0.4	-0.49	0.9	57*	10
C=CCOc1ccc2ccccc2c1CNc1ncn[nH]1	0.2	0.25	0.4	84*	62*
CCCNS(=O)(=O)c1ccc(CCC(=O)NCc2ccc3c(c2)OCO3)cc1	0.2	0.45	0.3	80*	74*
O=C(NCc1ccco1)C1CCC(N2C(=O)c3ccccc3C2=O)CC1 (stereo unspecified)	0.8	-0.03	0.6	24	38
O=C(Cc1ccc(Cl)cc1Cl)OCC(=O)c1ccc[nH]1	0.9	-2.3	0.7	14	34
Cn1c2c(c(=O)n(C)c1=O)C1(C(=O)Nc3ccccc31)C(C#N)=C(N)O2 (stereo unspecified)	1	-0.45	0.9	0	13
CCn1c(=O)c(C(=O)CN2CCCc3ccccc32)c(N)n(Cc2ccccc2)c1=O	0.2	-6.1*	0.1	81*	93*
CCN(CC)c1ccc(NC(=O)c2ccc(Br)o2)cc1	0.5	-1.1	1.1	52*	-9
CCCCOc1ccccc1C1NC(=O)NC(C)=C1C(=O)OCCOCC (stereo unspecified)	0.3	-0.27	0.3	70*	75*
CCOC(=O)c1c(C)n(C)c2ccc(OC)c(NC(=O)CCN3CCSCC3)c12	0.8	0.079	0.6	22	44
Cc1cc(NCc2ccccc2)nc(-c2ccccc2O)n1	0.7	-0.81	0.3	30	65*
O=[N+]([O-])c1ccc(N2CCCC2)cc1NC(c1ccccc1)c1ccccc1	0.9	-2.3	0.7	9	30
O=S(=O)(c1ccccc1)n1ccc(-c2cnc(-c3ccccc3)s2)n1	0.9	0.099	0.2	12	78*
N#CC1=C(SCC(=O)c2ccc(Br)cc2)NC2=C(C(=O)CCC2)C1c1ccco1 (stereo unspecified)	0	x	0	99*	99*
